PubChem BioAssay (NCI)
The panel holds about 83,000 compounds, 20% with a hit somewhere; the sample as a whole holds those more often.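 The endpoint reported here, percent growth, reads 100 for growth as untreated, 0 for no net growth and -100 for all cells dead.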 Activity calls are given as the source filed them. Rule for the calls: active = growth percent below 10; inactive = the rest.

Experiments:
Assay in all cases: NCI-60 one-dose screen, 48 h (100 = growth as untreated, 0 = no growth, -100 = all killed)
Settings in all cases: 10 µM
NCI-H23 lung = system: NCI-H23 lung
NCI-H522 lung = system: NCI-H522 lung
MDA-MB-231 breast = system: MDA-MB-231 breast
M14 melanoma = system: M14 melanoma
SK-MEL-5 melanoma = system: SK-MEL-5 melanoma
UACC-62 melanoma = system: UACC-62 melanoma
LOX IMVI melanoma = system: LOX IMVI melanoma
MOLT-4 leukemia = system: MOLT-4 leukemia
SR leukemia = system: SR leukemia
OVCAR-8 ovarian = system: OVCAR-8 ovarian
OVCAR-5 ovarian = system: OVCAR-5 ovarian
OVCAR-4 ovarian = system: OVCAR-4 ovarian
SK-OV-3 ovarian = system: SK-OV-3 ovarian
IGROV1 ovarian = system: IGROV1 ovarian
HS 578T breast = system: HS 578T breast
T-47D breast = system: T-47D breast
SW-620 colon = system: SW-620 colon
MCF7 breast = system: MCF7 breast
HCT-116 colon = system: HCT-116 colon
KM12 colon = system: KM12 colon

Measured: growth

CC(=O)O[C@@H]1C[C@H]2O[C@@H]3C=C(C)CC[C@]3(C)[C@]1(C)[C@]21CO1
active: NCI-H23 lung 7.96% | NCI-H522 lung 2.05% | MDA-MB-231 breast 4.27% | M14 melanoma -45.9% | SK-MEL-5 melanoma -50.9% | UACC-62 melanoma 2.75% | LOX IMVI melanoma -41.5% | MOLT-4 leukemia -9.55% | SR leukemia 0.874% | OVCAR-8 ovarian 8.44% | OVCAR-4 ovarian -1.86% | T-47D breast -2.72% | SW-620 colon 7.09% | MCF7 breast 3.89% | HCT-116 colon 0.731%
inactive: OVCAR-5 ovarian 84.3% | SK-OV-3 ovarian 18.1% | IGROV1 ovarian 22.8% | HS 578T breast 22.7% | KM12 colon 27.4%

C[C@@H]1CCC/C=C/[C@H]2C[C@@H](O)C[C@@H]2[C@@H](O)/C=C/C(=O)O1
active: NCI-H23 lung 5.85% | NCI-H522 lung -26.3% | MDA-MB-231 breast -62.2% | M14 melanoma 6.74% | SK-MEL-5 melanoma -92.8% | LOX IMVI melanoma -70% | MOLT-4 leukemia 1.42% | SR leukemia 1.7% | OVCAR-8 ovarian 3.04% | SK-OV-3 ovarian 8.48% | IGROV1 ovarian 5.5% | T-47D breast 7.4% | HCT-116 colon -1.47%
inactive: UACC-62 melanoma 25.9% | OVCAR-5 ovarian 30.5% | OVCAR-4 ovarian 22.1% | HS 578T breast 42% | SW-620 colon 10.3% | MCF7 breast 10.8% | KM12 colon 14.9%

CC1=C(CN(O)C(N)=O)C2=C(C)C3(CC3)[C@](C)(O)C(=O)C2=C1
active: NCI-H522 lung -7.03% | M14 melanoma -55.4% | SR leukemia -4.72% | OVCAR-8 ovarian 6.82% | T-47D breast 6.89% | SW-620 colon 8.93% | MCF7 breast 3.76% | HCT-116 colon 7.48% | KM12 colon -1.93%
inactive: NCI-H23 lung 10.7% | MDA-MB-231 breast 12.4% | SK-MEL-5 melanoma 85.8% | UACC-62 melanoma 14.4% | LOX IMVI melanoma 56% | MOLT-4 leukemia 76.2% | OVCAR-5 ovarian 10.3% | OVCAR-4 ovarian 13.7% | SK-OV-3 ovarian 14.7% | IGROV1 ovarian 29% | HS 578T breast 33.7%

C[C@@H]1C[C@H]2C(=O)O[C@@H](C)C(NC(=O)[C@H](Cc3cc(F)cc(F)c3)NC(=O)Nc3ccc(OS(=O)(=O)F)cc3)C(=O)N3CCC[C@H]3C(=O)N3CCO[C@H](C)[C@H]3C(=O)N[C@@H](CO)C(=O)N2C1 (stereo not given in full)
inactive: NCI-H23 lung 36.1% | NCI-H522 lung 20.3% | MDA-MB-231 breast 32% | M14 melanoma 23.6% | UACC-62 melanoma 23.5% | MOLT-4 leukemia 43.8% | SR leukemia 25.3% | OVCAR-8 ovarian 23.6% | OVCAR-5 ovarian 33.4% | OVCAR-4 ovarian 26.2% | SK-OV-3 ovarian 18.7% | IGROV1 ovarian 47.4% | HS 578T breast 40.2% | T-47D breast 33% | SW-620 colon 39% | MCF7 breast 16.8% | KM12 colon 37.8%
active: SK-MEL-5 melanoma -6.32% | LOX IMVI melanoma 7.58% | HCT-116 colon 9.86%

C/C=C\C(=O)O[C@@H]1CC2O[C@@H]3C=C(C)C(=O)C[C@]3(C)[C@]1(C)[C@]21CO1
active: NCI-H23 lung -21.3% | NCI-H522 lung -18.4% | MDA-MB-231 breast -21.1% | M14 melanoma -78.6% | SK-MEL-5 melanoma -57% | UACC-62 melanoma -27.2% | LOX IMVI melanoma -56.3% | MOLT-4 leukemia -26.4% | SR leukemia -13.1% | OVCAR-8 ovarian 0.288% | OVCAR-5 ovarian -3.51% | OVCAR-4 ovarian -12.2% | SK-OV-3 ovarian -15.1% | IGROV1 ovarian 1.08% | HS 578T breast -2.98% | T-47D breast -24% | SW-620 colon 0.59% | MCF7 breast 0.933% | HCT-116 colon -29.4% | KM12 colon 3.28%

C=C1[C@@H](C)C2[C@H](Cc3ccccc3)NC(=O)[C@]23[C@H](OC(C)=O)/C=C/[C@@](C)(O)C(=O)[C@@H](C)C/C=C/[C@H]3[C@@H]1O (stereo not given in full)
inactive: NCI-H23 lung 69.8% | NCI-H522 lung 22.3% | MDA-MB-231 breast 33% | M14 melanoma 51.3% | SK-MEL-5 melanoma 33.5% | UACC-62 melanoma 84.5% | MOLT-4 leukemia 62.3% | SR leukemia 43.2% | OVCAR-8 ovarian 74.6% | OVCAR-5 ovarian 96.1% | OVCAR-4 ovarian 34.7% | SK-OV-3 ovarian 15.1% | T-47D breast 81.6% | SW-620 colon 77.2% | MCF7 breast 23.3% | HCT-116 colon 44.4% | KM12 colon 62.7%
active: LOX IMVI melanoma 1.65% | IGROV1 ovarian 8.46% | HS 578T breast 9.13%

N#Cc1nc(-c2ccccc2)oc1N1CCC(S(=O)(=O)F)CC1
inactive: NCI-H23 lung 99.2% | NCI-H522 lung 93.9% | MDA-MB-231 breast 98.7% | M14 melanoma 106% | SK-MEL-5 melanoma 96.3% | UACC-62 melanoma 98.1% | LOX IMVI melanoma 104% | MOLT-4 leukemia 94.3% | SR leukemia 83.4% | OVCAR-8 ovarian 94.3% | OVCAR-5 ovarian 104% | OVCAR-4 ovarian 101% | SK-OV-3 ovarian 107% | IGROV1 ovarian 103% | HS 578T breast 98.5% | T-47D breast 106% | SW-620 colon 103% | MCF7 breast 98.2% | HCT-116 colon 101% | KM12 colon 97.1%
